# Assay results as given in PubChem BioAssay (NCATS).
# Inconclusive results are not listed. Where a call stands in place of a potency, no number is given. The source made the active and inactive calls. Unless noted, calls come from the whole dose curve; as a rule, active = well fitted inhibition curve with a large enough effect; inconclusive = small, poorly fitted or top-dose-only effect; inactive = flat fitted curve, though single readings scatter.
# Columns and labels:
# [1] = AP1 Signaling Pathway (AID 357; active = well fitted curve in either direction with a large enough effect, not every such curve was filed as active;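 note: ME-180 reporter cells stimulated with EGF at its EC50 level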)
# Summary of the method: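 Modulation of EGF-driven AP-1 transcription was assessed with a beta-lactamase reporter in ME-180 cells. Compound and EC50 EGF were co-incubated 5 hours at 37 °C before 2.5-hour CCF4 loading at room temperature and dual-emission reading.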
# [2] = target: Cytochrome P450 1A2 (Homo sapiens) (UniProt P05177); test: p450-cyp1a2 (AID 410; calls by dose curve; note: potency is the fitted concentration of half-maximal effect)
# Summary of the method: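 Human CYP1A2 (20nM) demethylated Luciferin-ME at its Km (100uM) in 100mM KPO4. After 10 min compound preincubation, NADPH regeneration ran the reaction 60 min at room temperature. Luciferin was read by luminescence, normalized to 57 uM furafylline.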
# [3] = Stat Signaling Pathway (AID 446; active = well fitted curve in either direction with a large enough effect, not every such curve was filed as active;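 note: ME-180 cervical cancer cells given 40 pM IL-6 alongside compound; SIE-controlled beta-lactamase reporter measured as 460/530 nm FRET emission ratio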)
# Summary of the method: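 IL-6/STAT signaling read in ME-180 cells via an SIE beta-lactamase reporter. Stimulus was 40 pM IL-6 (its AC50) for 5 hrs, so both activation and inhibition register.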
# [4] = target: Mitogen-activated protein kinase 10 (Mus musculus) (UniProt Q61831); test: JNK3 AlphaScreen Assay (AID 530; active = well fitted curve in either direction with a large enough effect, not every such curve was filed as active;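 note: kinase came from lysate of stimulated human HepG2 cells; signal reports phosphorylation of biotinylated GST-cJun 1-79 at Ser73 with 10 µM ATP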)
# Summary of the method: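 qHTS format: compounds tested as titrations against IL-1beta/TNF-alpha-activated HepG2 lysate JNK3 with biotin-GST-cJun substrate and 10 uM ATP at room temperature. Loss of anti-phospho-cJun AlphaScreen signal indicates inhibition.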
# [5] = qHTS Assay for Lipid Storage Modulators (AID 1519; calls by dose curve); conditions: Drosophila S3 cells, BODIPY lipid droplet/cell ratio, laser cytometry, cells loaded with oleic acid; for activity change, negative = inhibition: at 25.7 µM (top of the series)
# Summary of the method: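 Cells seeded at 5,000 per well were treated with compounds over a concentration series and loaded with oleic acid (400 uM, as added). Lipid droplet fluorescence (488 nm excitation, 500-530 nm channel) was read by laser-scanning cytometry and normalized to 20 uM Triacsin C.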
# [6] = target: Ubiquitin carboxyl-terminal hydrolase 1 (Homo sapiens) (UniProt O94782); test: Inhibitors of USP1/UAF1: Pilot qHTS (AID 504865);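 note: rhodamine fluorescence freed from ubiquitin-rhodamine substrate followed over time; top concentration of the series differs between compounds; nearly all actives have a fitted effect of over 35% in size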
# Summary of the method: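 Enzyme-free wells gave the negative control, while test wells held 1nM USP1/UAF1 preincubated with compound for 15 min at room temperature. Ub-Rho at 150nM final started the reaction, and fluorescence at 480/540 nm was recorded kinetically.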
# [7] = target: Luciferin 4-monooxygenase (Photinus pyralis) (UniProt P08659); test: Biochemical firefly luciferase enzyme assay for NPC (AID 624030);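 note: purified P. pyralis luciferase at 10 nM with luciferin and ATP substrate; nearly all actives have a fitted effect of over 70% in size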
# Summary of the method: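 Purified P. pyralis luciferase at 10 nM in 50 mM Tris Acetate (final), luminescence read within 5 minutes of enzyme addition to compounds. Activity normalised to PTC124 versus DMSO; concentration-response curves classed by r2, magnitude and activity.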
# [8] = qHTS profiling for inhibitors of Plasmodium falciparum proliferation (AID 504749); note: nearly all actives have a fitted effect of over 60% in size; conditions: P. falciparum in erythrocytes, SYBR Green DNA, 72 h, at 12.8 µM (top of the series)
# Summary of the method: (§1)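 Readout was DNA-dye fluorescence from lysed cultures, ex 485/em 535 nm. Parasitized red cells had grown 72 h with compound; data scaled between 0.29 uM artemisinin and DMSO wells and corrected using vehicle-only plates.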
# C2A = test: as above; conditions: P. falciparum in erythrocytes, SYBR Green DNA, 72 h; series mostly up to 12.8 µM
# Summary of the method: as §1
# CP217 = test: as above; conditions: P. falciparum in erythrocytes, SYBR Green DNA, 72 h; series mostly up to 12.8 µM
# Summary of the method: as §1
# CP238 = test: as above; conditions: P. falciparum in erythrocytes, SYBR Green DNA, 72 h; series mostly up to 12.8 µM
# Summary of the method: as §1
# CP250 = test: as above; conditions: P. falciparum in erythrocytes, SYBR Green DNA, 72 h; series mostly up to 12.8 µM
# Summary of the method: as §1
# CP256 = test: as above; conditions: P. falciparum in erythrocytes, SYBR Green DNA, 72 h; series mostly up to 12.8 µM
# Summary of the method: as §1
# FAB9 = test: as above; conditions: P. falciparum in erythrocytes, SYBR Green DNA, 72 h; series mostly up to 12.8 µM
# Summary of the method: as §1
# JCK = test: as above; conditions: P. falciparum in erythrocytes, SYBR Green DNA, 72 h; series mostly up to 12.8 µM
# Summary of the method: as §1
# SC27B = test: as above; conditions: P. falciparum in erythrocytes, SYBR Green DNA, 72 h; series mostly up to 12.8 µM
# Summary of the method: as §1
# [9] = target: Glucocorticoid receptor (Homo sapiens) (UniProt P04150); test: GR-GFP Redistribution (AID 450;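 active = compounds whose dose series gives a full or clear partial fitted curve of increased nuclear translocation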; note: potency is the fitted concentration of half-maximal effect); conditions: U2OS GR-GFP nuclear translocation, laser cytometry, 2 h
# [10] = target: Glucocorticoid receptor (Homo sapiens) (UniProt P04150); test: GR-EFC Redistribution (AID 451; calls by dose curve; note: potency is the fitted concentration of half-maximal effect); conditions: CHO-K1 GR-EFC translocation, beta-gal luminescence, 2 h
# Summary of the method: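 CHO-K1 cells expressing nuclear EA and GR-ED fragments of b-gal; compounds titrated up to 46 uM final, 2 h at 37 C. GR nuclear translocation read as complemented b-gal luminescence after 1 h RT detection.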
# [11] = target: 3',5'-cyclic-AMP phosphodiesterase 4B (Homo sapiens) (UniProt Q07343); test: qHTS Assay for Inhibitors of PDE-IV (AID 607; active = well fitted activation curve with a large enough effect in the main read-out, with a control signal flat, not every such curve was filed as active)
# Summary of the method: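 Live HEK293 cells with a modified cyclic nucleotide-gated (CNG) channel report intracellular cAMP via membrane-potential dye fluorescence (ex 535/em 590 nm). Endogenous PDE-IV was targeted. Compounds were tested at up to 22.9 uM final; RO 20-1724 100 uM served as control.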
# [12] = NFAT Signaling Pathway (AID 444; active = well fitted curve in either direction with a large enough effect, not every such curve was filed as active;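 note: carbachol stimulus at about its EC50 of 1 µM final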); conditions: Jurkat NFAT-bla M1, carbachol, beta-lactamase ratio, 5 h; at 17.2 µM (top of the series) unless noted
# Summary of the method: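 Jurkat cells with NFAT-driven β-lactamase reporter and co-expressed M1 receptor, stimulated with carbachol (final 1 uM, ~EC50), compound titration, 5 h at 37 °C. CCF4 loaded 1 h at RT; 460/530 nm ratio gave %activity and AC50.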
# [13] = measured here: cell count channel max response
# [14] = measured here: lipid channel max response
# 3',5'-cyclic-AMP phosphodiesterase 4B (Homo sapiens), sequence (Q07343 whole entry, looked up): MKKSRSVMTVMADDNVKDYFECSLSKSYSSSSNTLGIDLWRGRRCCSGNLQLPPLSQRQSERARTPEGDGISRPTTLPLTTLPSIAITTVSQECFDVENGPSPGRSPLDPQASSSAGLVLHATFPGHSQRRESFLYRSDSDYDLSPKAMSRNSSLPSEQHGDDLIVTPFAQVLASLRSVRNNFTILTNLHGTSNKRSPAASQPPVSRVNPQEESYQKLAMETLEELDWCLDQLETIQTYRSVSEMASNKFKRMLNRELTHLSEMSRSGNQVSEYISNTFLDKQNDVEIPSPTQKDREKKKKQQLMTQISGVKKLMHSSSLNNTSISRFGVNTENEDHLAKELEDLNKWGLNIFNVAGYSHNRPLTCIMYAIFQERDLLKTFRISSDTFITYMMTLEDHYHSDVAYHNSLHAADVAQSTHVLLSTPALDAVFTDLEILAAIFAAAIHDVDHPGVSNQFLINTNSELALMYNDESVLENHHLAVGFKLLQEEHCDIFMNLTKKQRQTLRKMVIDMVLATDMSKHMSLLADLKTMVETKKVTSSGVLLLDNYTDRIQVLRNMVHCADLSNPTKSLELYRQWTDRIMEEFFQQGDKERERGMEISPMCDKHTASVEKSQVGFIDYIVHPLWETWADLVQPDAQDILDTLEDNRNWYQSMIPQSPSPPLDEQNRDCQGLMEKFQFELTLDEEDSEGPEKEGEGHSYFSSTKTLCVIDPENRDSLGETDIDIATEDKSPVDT
# Luciferin 4-monooxygenase (Photinus pyralis), sequence (P08659 whole entry, looked up): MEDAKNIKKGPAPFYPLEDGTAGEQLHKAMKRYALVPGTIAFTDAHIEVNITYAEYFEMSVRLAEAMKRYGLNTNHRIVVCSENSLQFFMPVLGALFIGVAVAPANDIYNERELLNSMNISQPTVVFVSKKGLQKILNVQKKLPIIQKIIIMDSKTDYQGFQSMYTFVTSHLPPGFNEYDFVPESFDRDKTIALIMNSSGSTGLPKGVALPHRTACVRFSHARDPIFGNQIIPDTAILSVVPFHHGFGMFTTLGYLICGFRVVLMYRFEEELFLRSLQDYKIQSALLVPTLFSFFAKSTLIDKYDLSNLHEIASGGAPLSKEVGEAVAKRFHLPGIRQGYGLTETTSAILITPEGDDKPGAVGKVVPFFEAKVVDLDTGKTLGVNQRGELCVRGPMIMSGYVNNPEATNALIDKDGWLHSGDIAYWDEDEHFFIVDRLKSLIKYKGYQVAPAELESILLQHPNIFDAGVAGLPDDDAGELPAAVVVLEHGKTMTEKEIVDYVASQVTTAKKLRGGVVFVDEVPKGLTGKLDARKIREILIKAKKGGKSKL
# Glucocorticoid receptor (Homo sapiens), sequence (P04150 whole entry, looked up, the tested form may be a part): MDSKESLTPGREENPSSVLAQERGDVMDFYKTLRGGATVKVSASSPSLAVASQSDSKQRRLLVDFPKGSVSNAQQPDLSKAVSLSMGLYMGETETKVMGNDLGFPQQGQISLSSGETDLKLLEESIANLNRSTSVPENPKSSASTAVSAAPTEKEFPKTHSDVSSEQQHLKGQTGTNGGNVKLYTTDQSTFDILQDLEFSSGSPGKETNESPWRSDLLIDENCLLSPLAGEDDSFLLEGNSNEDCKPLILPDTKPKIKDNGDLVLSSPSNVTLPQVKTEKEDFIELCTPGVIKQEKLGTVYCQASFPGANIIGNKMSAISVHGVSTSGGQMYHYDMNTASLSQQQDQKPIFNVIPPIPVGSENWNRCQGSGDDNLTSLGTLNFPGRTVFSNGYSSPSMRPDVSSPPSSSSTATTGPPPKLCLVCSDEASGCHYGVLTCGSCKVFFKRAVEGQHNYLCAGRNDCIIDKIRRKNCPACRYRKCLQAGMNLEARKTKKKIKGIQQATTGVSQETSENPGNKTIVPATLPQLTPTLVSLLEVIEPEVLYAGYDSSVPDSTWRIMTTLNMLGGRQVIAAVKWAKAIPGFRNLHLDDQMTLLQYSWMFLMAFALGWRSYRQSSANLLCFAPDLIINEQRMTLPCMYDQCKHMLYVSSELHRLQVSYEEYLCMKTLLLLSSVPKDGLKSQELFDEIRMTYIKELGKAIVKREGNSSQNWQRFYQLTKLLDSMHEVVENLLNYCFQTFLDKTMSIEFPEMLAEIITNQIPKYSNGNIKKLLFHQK
# Ubiquitin carboxyl-terminal hydrolase 1 (Homo sapiens), sequence (O94782 whole entry, looked up): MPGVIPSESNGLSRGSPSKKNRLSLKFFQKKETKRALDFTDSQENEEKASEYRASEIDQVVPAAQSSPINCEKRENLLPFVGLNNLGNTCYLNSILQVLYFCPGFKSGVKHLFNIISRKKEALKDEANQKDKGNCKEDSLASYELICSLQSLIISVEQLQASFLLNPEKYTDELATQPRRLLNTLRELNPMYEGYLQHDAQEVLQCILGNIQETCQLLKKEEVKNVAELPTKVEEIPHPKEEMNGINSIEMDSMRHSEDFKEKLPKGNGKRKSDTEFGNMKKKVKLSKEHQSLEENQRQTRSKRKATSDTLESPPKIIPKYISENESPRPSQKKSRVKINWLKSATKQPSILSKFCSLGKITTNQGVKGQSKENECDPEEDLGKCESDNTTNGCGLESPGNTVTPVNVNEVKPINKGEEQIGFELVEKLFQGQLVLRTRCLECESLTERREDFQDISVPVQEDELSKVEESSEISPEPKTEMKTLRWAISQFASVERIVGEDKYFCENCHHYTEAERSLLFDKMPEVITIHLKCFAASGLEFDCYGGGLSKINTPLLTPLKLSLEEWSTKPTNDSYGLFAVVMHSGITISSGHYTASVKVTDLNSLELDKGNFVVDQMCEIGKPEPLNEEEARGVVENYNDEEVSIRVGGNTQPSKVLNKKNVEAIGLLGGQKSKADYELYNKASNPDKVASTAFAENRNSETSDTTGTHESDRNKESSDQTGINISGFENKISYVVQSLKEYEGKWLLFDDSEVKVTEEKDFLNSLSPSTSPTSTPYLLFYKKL
# Cytochrome P450 1A2 (Homo sapiens), sequence (P05177 whole entry, looked up): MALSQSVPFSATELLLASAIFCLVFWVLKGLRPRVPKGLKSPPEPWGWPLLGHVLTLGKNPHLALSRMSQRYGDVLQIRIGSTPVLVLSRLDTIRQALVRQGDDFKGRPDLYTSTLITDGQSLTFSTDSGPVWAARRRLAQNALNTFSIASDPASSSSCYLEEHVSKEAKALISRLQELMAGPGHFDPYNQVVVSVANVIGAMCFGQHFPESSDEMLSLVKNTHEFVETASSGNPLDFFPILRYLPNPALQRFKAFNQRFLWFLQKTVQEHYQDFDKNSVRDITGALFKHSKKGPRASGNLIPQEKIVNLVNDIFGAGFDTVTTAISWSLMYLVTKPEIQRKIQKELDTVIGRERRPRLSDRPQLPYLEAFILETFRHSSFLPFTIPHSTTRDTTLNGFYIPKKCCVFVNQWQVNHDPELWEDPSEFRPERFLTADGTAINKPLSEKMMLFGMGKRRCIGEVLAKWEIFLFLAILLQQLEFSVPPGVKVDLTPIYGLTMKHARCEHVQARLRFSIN
smiles,measurement,setting,value
C[C@H](C(=O)O)c1cccc(Oc2ccccc2)c1,outcome,[1],inactive
same,Potency,[2],inactive
same,outcome,[3],inactive
same,Potency,[4],inactive
same,"activity change, negative = inhibition",[5],0.849% (inactive)
same,max response,[5]; [13],0.75%
same,max response,[5]; [14],-2.59%
same,Potency,[6],inactive
same,Potency,[7],inactive
same,"activity, negative = inhibition",[8]; parasite line A,2.84% (inactive)
same,"activity, negative = inhibition",[8]; parasite line B,14.9% (inactive)
same,Potency,C2A,inactive
same,Potency,CP217,inactive
same,Potency,CP238,inactive
same,Potency,CP250,inactive
same,Potency,CP256,inactive
same,Potency,FAB9,inactive
same,Potency,JCK,inactive
same,Potency,SC27B,inactive
Cc1nccn1C[C@@H]1CCc2c(c3ccccc3n2C)C1=O,outcome,[1],inactive
same,Potency,[2],3.98 µM (active)
same,outcome,[3],inactive
same,Potency,[9],> 20.6 µM (inactive)
same,Potency,[10],> 20.6 µM (inactive)
same,outcome,[11],inactive
same,"activity change, negative = inhibition",[5],-8.25% (inactive)
same,max response,[5]; [13],-10%
same,max response,[5]; [14],-16.3%
same,Potency,[6],inactive
same,Potency,[7],inactive
N[C@H](Cc1cc(I)c(Oc2cc(I)c(O)c(I)c2)c(I)c1)C(=O)O,outcome,[1],inactive
same,"activity change, negative = inhibition",[12],-8.92% (inactive)
same,outcome,[3],inactive
same,Potency,[9],> 20.6 µM (inactive)
same,Potency,[10],> 20.6 µM (inactive)
same,Potency,[4],inactive
same,outcome,[11],inactive
same,"activity change, negative = inhibition",[5],1.16% (inactive)
same,max response,[5]; [13],20.1%
same,max response,[5]; [14],21%
same,Potency,[6],inactive
C=CCN1C(=CCO)[C@H]2C[C@H]3[C@@H]1CC[C@@]31c3ccccc3N3C=C4[C@@H]5N(/C=C/2[C@H]31)c1ccccc1[C@]51CC[C@H]2[C@H]1C[C@@H]4/C(=C/CO)N2CC=C,outcome,[1],inactive
same,"activity change, negative = inhibition",[12],-23.2% (inactive)
same,outcome,[3],inactive
same,Potency,[9],> 20.6 µM (inactive)
same,Potency,[10],> 20.6 µM (inactive)
same,Potency,[4],inactive
same,outcome,[11],inactive
same,"activity change, negative = inhibition",[5],0.271% (inactive)
same,max response,[5]; [13],-16.1%
same,max response,[5]; [14],-15.8%
same,Potency,[7],inactive
same,"activity, negative = inhibition",[8]; parasite line A,1.83% (inactive)
same,"activity, negative = inhibition",[8]; parasite line B,0.223% (inactive)
same,Potency,C2A,inactive
same,Potency,CP217,inactive
same,Potency,CP238,inactive
same,Potency,CP250,inactive
same,Potency,CP256,inactive
same,Potency,FAB9,inactive
same,Potency,JCK,inactive
same,Potency,SC27B,inactive
